Results as given in PubChem BioAssay AID1159580 (chemical genetic matrix, 2015).
Among all 5,500 compounds or so, about 2,000 (36%) were called active. Roughly 18% stayed inconclusive and do not appear here. Rule as the data show it: active = normalized growth mostly below about 0.91 (no sharp cut-off); inconclusive = no clear call, values can overlap the other calls; inactive = mostly above about 0.92. The list shows a part of the results.

Test: chemical genetic growth profiling, strain panel (AID 1159580);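 also: tested at 20 µM; growth read once vehicle control cultures reached saturation at 30 °C; 1 = growth at the plate median or of vehicle wells; lower values mean less growth of the strain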
Settings: growth OD

Measured: normalized growth

COP(=S)(OC)Oc1ccc([N+](=O)[O-])cc1
inactive: S. cerevisiae deletion strains, locus YJR075W, strain HOC1, active compounds read low 0.993 | S. cerevisiae deletion strains, locus YKL009W, strain mrt4, active compounds read low 0.962 | S. cerevisiae deletion strains, locus YKL068W, active compounds read low 0.987 | S. cerevisiae deletion strains, locus YKL085W, strain MDH1 (second series), active compounds read low 0.978 | S. cerevisiae deletion strains, locus YKL085W, strain MDH1, active compounds read low 0.978 | S. cerevisiae deletion strains, locus YKL160W, strain elf1, active compounds read low 0.993 | S. cerevisiae deletion strains, locus YKL190W, strain CNB1, active compounds read low 0.975 | S. cerevisiae deletion strains, locus YKR001C, strain vps1, active compounds read low 0.982 | S. cerevisiae deletion strains, locus YKR026C, strain gcn3, active compounds read low 0.995 | S. cerevisiae deletion strains, locus YKR091W, strain srl3, active compounds read low 0.992 | S. cerevisiae deletion strains, locus YLL001W, strain dnm1, active compounds read low 0.995 | S. cerevisiae deletion strains, locus YLL026W, active compounds read low 0.993 | S. cerevisiae deletion strains, locus YLL041C, strain sdh2, active compounds read low 1 | S. cerevisiae deletion strains, locus YLR027C, strain aat2, active compounds read low 0.998 | S. cerevisiae deletion strains, locus YLR039C, strain RIC1, active compounds read low 0.877 | S. cerevisiae deletion strains, locus YLR058C, strain SHM2, active compounds read low 0.975 | S. cerevisiae deletion strains, locus YLR102C, strain apc9, active compounds read low 0.974 | S. cerevisiae deletion strains, locus YLR113W, strain HOG1, active compounds read low 0.916 | S. cerevisiae deletion strains, locus YLR221C, strain rsa3, active compounds read low 0.974 | S. cerevisiae deletion strains, locus YLR258W, strain gsy2, active compounds read low 0.99 | S. cerevisiae deletion strains, locus YLR262C, strain YPT6 (second series), active compounds read low 0.927 | S. cerevisiae deletion strains, locus YLR262C, strain YPT6, active compounds read low 0.915 | S. cerevisiae deletion strains, locus YLR268W, strain sec22, active compounds read low 0.993 | S. cerevisiae deletion strains, locus YLR320W, strain mms22, active compounds read low 0.944 | S. cerevisiae deletion strains, locus YLR330W, strain CHS5, active compounds read low 0.989 | S. cerevisiae deletion strains, locus YLR342W, strain FKS1 (second series), active compounds read low 0.998 | S. cerevisiae deletion strains, locus YLR342W, strain FKS1, active compounds read low 0.981 | S. cerevisiae deletion strains, locus YLR357W, strain rsc2, active compounds read low 1 | S. cerevisiae deletion strains, locus YLR370C, strain arc18, active compounds read low 0.991 | S. cerevisiae deletion strains, locus YLR371W, strain rom2, active compounds read low 0.975 | S. cerevisiae deletion strains, locus YLR384C, strain iki3, active compounds read low 0.971 | S. cerevisiae deletion strains, locus YLR418C, strain cdc73, active compounds read low 0.991 | S. cerevisiae deletion strains, locus YML016C, strain PPZ1, active compounds read low 0.951 | S. cerevisiae deletion strains, locus YML032C, strain rad52, active compounds read low 0.981 | S. cerevisiae deletion strains, locus YML120C, strain ndi1, active compounds read low 1 | S. cerevisiae deletion strains, locus YML124C, strain tub3, active compounds read low 0.99 | S. cerevisiae deletion strains, locus YMR058W, strain fet3, active compounds read low 1 | S. cerevisiae deletion strains, locus YMR078C, strain ctf18, active compounds read low 0.974 | S. cerevisiae deletion strains, locus YMR125W, strain sto1, active compounds read low 0.995 | S. cerevisiae deletion strains, locus YMR129W, active compounds read low 0.991 | S. cerevisiae deletion strains, locus YMR205C, strain PFK2, active compounds read low 0.97 | S. cerevisiae deletion strains, locus YMR223W, strain ubp8, active compounds read low 0.99 | S. cerevisiae deletion strains, locus YMR231W, strain pep5, active compounds read low 0.978 | S. cerevisiae deletion strains, locus YMR263W, strain SAP30, active compounds read low 0.985 | S. cerevisiae deletion strains, locus YMR307W, strain GAS1, active compounds read low 1.03 | S. cerevisiae deletion strains, locus YNL067W, strain RPL9B, active compounds read low 0.984 | S. cerevisiae deletion strains, locus YNL071W, strain lat1, active compounds read low 0.934 | S. cerevisiae deletion strains, locus YNL128W, strain TEP1, active compounds read low 0.96 | S. cerevisiae deletion strains, locus YNL153C, strain GIM3, active compounds read low 0.998 | S. cerevisiae deletion strains, locus YNL183C, strain NPR1, active compounds read low 0.954 | S. cerevisiae deletion strains, locus YNL209W, strain ssb2, active compounds read low 0.993 | S. cerevisiae deletion strains, locus YNL233W, strain BNI4, active compounds read low 0.977 | S. cerevisiae deletion strains, locus YNL248C, strain rpa49, active compounds read low 0.983 | S. cerevisiae deletion strains, locus YNL250W, strain rad50, active compounds read low 0.981 | S. cerevisiae deletion strains, locus YNL271C, strain bni1, active compounds read low 0.98 | S. cerevisiae deletion strains, locus YNL298W, strain CLA4, active compounds read low 0.977 | S. cerevisiae deletion strains, locus YNL307C, strain MCK1, active compounds read low 0.984 | S. cerevisiae deletion strains, locus YNL322C, strain KRE1 (second series), active compounds read low 0.99 | S. cerevisiae deletion strains, locus YNL322C, strain KRE1, active compounds read low 0.986 | S. cerevisiae deletion strains, locus YNR049C, strain mso1, active compounds read low 1.01 | S. cerevisiae deletion strains, locus YNR052C, strain pop2, active compounds read low 0.984 | S. cerevisiae deletion strains, locus YOL006C, strain TOP1, active compounds read low 0.885 | S. cerevisiae deletion strains, locus YOL012C, strain htz1 1.15 | S. cerevisiae deletion strains, locus YOL147C, strain pex11, active compounds read low 0.994 | S. cerevisiae deletion strains, locus YOR001W, strain rrp6, active compounds read low 1 | S. cerevisiae deletion strains, locus YOR061W, strain CKA2, active compounds read low 0.964 | S. cerevisiae deletion strains, locus YOR069W, strain VPS5, active compounds read low 0.994 | S. cerevisiae deletion strains, locus YOR070C, strain gyp1, active compounds read low 1 | S. cerevisiae deletion strains, locus YOR080W, strain dia2, active compounds read low 0.984 | S. cerevisiae deletion strains, locus YOR083W, strain WHI5, active compounds read low 0.987 | S. cerevisiae deletion strains, locus YOR106W, strain vam3, active compounds read low 0.947 | S. cerevisiae deletion strains, locus YOR136W, strain idh2, active compounds read low 0.997 | S. cerevisiae deletion strains, locus YOR144C, strain elg1, active compounds read low 0.987 | S. cerevisiae deletion strains, locus YOR184W, strain ser1, active compounds read low 0.984 | S. cerevisiae deletion strains, locus YOR231W, strain MKK1, active compounds read low 1 | S. cerevisiae deletion strains, locus YOR265W, strain rbl2, active compounds read low 1.01 | S. cerevisiae deletion strains, locus YOR290C, strain snf2, active compounds read low 0.997 | S. cerevisiae deletion strains, locus YOR316C, strain cot1, active compounds read low 0.967 | S. cerevisiae deletion strains, locus YPL051W, strain arl3, active compounds read low 1.01 | S. cerevisiae deletion strains, locus YPL055C, strain LGE1, active compounds read low 0.964 | S. cerevisiae deletion strains, locus YPL078C, strain atp4, active compounds read low 0.999 | S. cerevisiae deletion strains, locus YPL106C, strain sse1, active compounds read low 0.984 | S. cerevisiae deletion strains, locus YPL240C, strain hsp82, active compounds read low 0.999 | S. cerevisiae deletion strains, locus YPL241C, strain CIN2, active compounds read low 0.985 | S. cerevisiae deletion strains, locus YPL256C, strain CLN2, active compounds read low 1.01 | S. cerevisiae deletion strains, locus YPR119W, strain clb2, active compounds read low 0.983 | S. cerevisiae deletion strains, locus YPR141C, strain kar3, active compounds read low 0.951 | S. cerevisiae deletion strains, locus YPR163C, strain tif3, active compounds read low 0.99 | S. cerevisiae deletion strains, locus YPR167C, strain met16, active compounds read low 0.984 | S. cerevisiae deletion strains, strain wtn01, active compounds read low 0.977 | S. cerevisiae strains, strain wild type, active compounds read low 0.985
active: S. cerevisiae deletion strains, locus YOR270C, strain vph1, active compounds read low 0.658
